# Source: PubChem BioAssay (NCATS)
# Values without a mark were called inactive. The source made the active and inactive calls. Calls come from the whole dose curve; as a rule, active = well fitted curve in the direction sought with a large enough effect; inconclusive = small, poorly fitted or top-dose-only effect, or another doubt; inactive = no such curve, though single readings can be large or run the other way.
# Target: Hexokinase-4 (Homo sapiens) + Glucokinase regulatory protein (Homo sapiens) (UniProt P35557+Q14397)
# Assay: qHTS assay for inhibitors of recombinant human GCK-GKRP interaction: HTRF assay (AID 743207);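 note: 0% = DMSO with GCK present and -100% = DMSO wells lacking GCK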
# Conditions: recombinant GCK-GKRP HTRF binding, 60 min, with sorbitol-6-phosphate; series mostly up to 57.5 µM; activity change, negative = inhibition: at the top concentration
# How it was run: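 Titration screening format: recombinant GST-GCK and FLAG-GKRP at 5 nM, S6P at 2 uM, labelled anti-tag antibodies, 60 min at RT, dual-wavelength HTRF readout.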
# Sequence of Hexokinase-4 (Homo sapiens) + Glucokinase regulatory protein (Homo sapiens) (P35557 whole entry, looked up): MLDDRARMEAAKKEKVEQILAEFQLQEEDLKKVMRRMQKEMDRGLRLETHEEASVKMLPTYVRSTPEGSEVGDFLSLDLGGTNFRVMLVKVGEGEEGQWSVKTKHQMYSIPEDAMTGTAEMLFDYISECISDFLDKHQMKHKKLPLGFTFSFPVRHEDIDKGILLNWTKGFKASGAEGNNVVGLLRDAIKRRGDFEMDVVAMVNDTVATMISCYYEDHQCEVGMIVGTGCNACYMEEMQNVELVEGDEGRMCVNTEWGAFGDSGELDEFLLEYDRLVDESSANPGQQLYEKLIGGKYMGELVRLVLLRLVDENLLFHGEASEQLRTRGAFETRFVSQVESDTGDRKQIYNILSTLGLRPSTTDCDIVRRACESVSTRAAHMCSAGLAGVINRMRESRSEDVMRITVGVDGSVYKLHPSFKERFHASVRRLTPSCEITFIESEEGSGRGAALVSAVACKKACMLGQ
# Sequence of Hexokinase-4 (Homo sapiens) + Glucokinase regulatory protein (Homo sapiens) (Q14397 whole entry, looked up): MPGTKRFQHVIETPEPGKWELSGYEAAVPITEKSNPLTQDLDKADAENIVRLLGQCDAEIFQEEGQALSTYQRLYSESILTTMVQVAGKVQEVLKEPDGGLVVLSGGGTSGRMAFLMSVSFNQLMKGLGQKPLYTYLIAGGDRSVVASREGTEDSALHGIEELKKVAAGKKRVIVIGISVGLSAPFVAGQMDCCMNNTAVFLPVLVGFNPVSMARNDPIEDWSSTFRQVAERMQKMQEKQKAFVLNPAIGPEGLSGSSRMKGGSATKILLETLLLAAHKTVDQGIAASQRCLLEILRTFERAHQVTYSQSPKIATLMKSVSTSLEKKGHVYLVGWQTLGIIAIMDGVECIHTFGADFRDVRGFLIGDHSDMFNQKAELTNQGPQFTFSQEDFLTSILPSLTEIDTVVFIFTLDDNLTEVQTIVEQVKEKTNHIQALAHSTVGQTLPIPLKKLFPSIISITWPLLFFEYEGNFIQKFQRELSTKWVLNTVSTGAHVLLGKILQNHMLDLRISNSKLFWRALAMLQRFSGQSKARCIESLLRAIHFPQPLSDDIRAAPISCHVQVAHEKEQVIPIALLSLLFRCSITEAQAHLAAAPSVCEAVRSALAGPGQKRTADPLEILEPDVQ
Compound,outcome,"activity change, negative = inhibition"
CC(C)NC[C@H](O)c1ccc(O)c(O)c1,inactive,–
CCCn1cnc2c1c(=O)n(CCCCC(C)=O)c(=O)n2C,–,-9.71%
Nc1cc(=O)[nH]c(N)n1,–,-11%
CC(C)C(=O)c1c(C(C)C)nn2ccccc12,–,-2.75%
NC(=O)c1ncn([C@@H]2O[C@H](CO)[C@@H](O)[C@H]2O)n1,–,-7.92%
CC(C)(C)[C@]1(O)CCN2C[C@H]3c4ccccc4CCc4cccc(c43)[C@@H]2C1,inactive,–
CC(C)(C(=O)O)c1ccc(C(O)CCCN2CCC(C(O)(c3ccccc3)c3ccccc3)CC2)cc1 (stereo not drawn),–,-3.09%
CC[C@H]1CN2CCc3cc(OC)c(OC)cc3[C@@H]2C[C@@H]1C[C@H]1NCCc2cc(OC)c(OC)cc21,–,-10.9%
C[C@](N)(Cc1ccc(O)cc1)C(=O)O,–,13%
CCCCCCCCCCCCCCCC(=O)NCCO,–,-1.54%
CSc1ccc2c(c1)C(N1CCN(C)CC1)Cc1ccccc1S2 (stereo not drawn),–,-26.8%
CCN(CC)CCOC(=O)C1(C2CCCCC2)CCCCC1,–,-3.47%
CCN(CC)C(C)CN1c2ccccc2Sc2ccccc21 (stereo not drawn),–,-3.45%
Cc1cc(N)c2ccccc2[n+]1CCCCCCCCCC[n+]1c(C)cc(N)c2ccccc21,–,-10.5%
CC(CN(C)C)CN1c2ccccc2CCc2ccccc21 (stereo not drawn),–,-11.2%
CC1=C(CC(=O)O)c2cc(F)ccc2/C1=C\c1ccc(S(C)=O)cc1 (stereo not drawn),–,-1.26%
COC(=O)C1=C(C)NC(C)=C(C(=O)OC)C1c1ccccc1[N+](=O)[O-],–,9.05%
CC(C)(C)c1onc(OCP(=O)(O)O)c1CC(N)C(=O)O (stereo not drawn),inactive,–
C#CCN(C)Cc1ccccc1,–,6.95%

Compound,outcome,"activity change, negative = inhibition"
CCN(CC)CCNC(=O)c1cc(Cl)c(N)cc1OC,–,3.09%
C=Cc1c(C)c2cc3[nH]c(cc4nc(cc5nc(cc1[nH]2)C(C)=C5CCC(=O)O)C(CCC(=O)O)=C4C)c(C)c3C=C,–,8.29%
N=c1c[n+](N2CCOCC2)[n-]o1,–,-3%
CCN(CC)CCCC(C)Nc1c2ccc(Cl)cc2nc2ccc(OC)cc12 (stereo not drawn),–,13.9%
CNCCCC1c2ccccc2C=Cc2ccccc21,–,-5.44%
Nc1ncnc2c1ncn2[C@@H]1O[C@H](CO)[C@@H](O)[C@H]1O,–,1.3%
CC(C(O)c1ccc(O)cc1)N1CCC(Cc2ccccc2)CC1 (stereo not drawn),–,-9.94%
NC1CCN(c2cccc(Cl)n2)CC1,–,1.77%
CC(=O)OCC(=O)[C@@]1(O)CC[C@H]2[C@@H]3CCC4=CC(=O)CC[C@]4(C)[C@H]3C(=O)C[C@@]21C,–,3.42%
CNCCC(Oc1ccc(C(F)(F)F)cc1)c1ccccc1 (stereo not drawn),–,-2.83%
COCCOC(=O)C1=C(C)NC(C)=C(C(=O)OC/C=C/c2ccccc2)C1c1cccc([N+](=O)[O-])c1 (stereo not drawn),–,0.843%
NC(N)=NCCC[C@H](N)C(=O)O,–,9.7%
OCc1cc(C(O)CNCCCCCCOCCCCc2ccccc2)ccc1O (stereo not drawn),–,-4.56%
O=C1N=C(O)CN1/N=C/c1ccc(-c2ccc([N+](=O)[O-])cc2)o1,–,24.4%
CNCC(O)c1ccc(O)c(O)c1 (stereo not drawn),–,-0.793%
CN(C)CC[C@@H](c1ccc(Cl)cc1)c1ccccn1,–,2.17%
CN1CCN(C2Cc3ccccc3Sc3ccc(Cl)cc32)CC1 (stereo not drawn),–,-1.36%
CC1=C(CC(=O)O)c2cc(F)ccc2/C1=C\c1ccc(S(C)(=O)=O)cc1,–,14.9%
OCCN1CCN(CCCN2c3ccccc3Sc3ccc(Cl)cc32)CC1,–,-1.79%
